# Bioassay records: PubChem BioAssay, National Center for Advancing Translational Sciences (NCATS)
# D2 PAM-1: human D2 receptor positive allosteric modulation. potentiation, % (concentration not given with the values). DiscoveRx D2 beta-arrestin cells, luminescence, 90 min; 100% = 57 uM dopamine signal. AID 624464. actives 0.23% (n = 360,000); in the data active = potentiation above about 50%; inconclusive = mostly about 30% to 49%
# Target sequence (P14416 whole entry, looked up): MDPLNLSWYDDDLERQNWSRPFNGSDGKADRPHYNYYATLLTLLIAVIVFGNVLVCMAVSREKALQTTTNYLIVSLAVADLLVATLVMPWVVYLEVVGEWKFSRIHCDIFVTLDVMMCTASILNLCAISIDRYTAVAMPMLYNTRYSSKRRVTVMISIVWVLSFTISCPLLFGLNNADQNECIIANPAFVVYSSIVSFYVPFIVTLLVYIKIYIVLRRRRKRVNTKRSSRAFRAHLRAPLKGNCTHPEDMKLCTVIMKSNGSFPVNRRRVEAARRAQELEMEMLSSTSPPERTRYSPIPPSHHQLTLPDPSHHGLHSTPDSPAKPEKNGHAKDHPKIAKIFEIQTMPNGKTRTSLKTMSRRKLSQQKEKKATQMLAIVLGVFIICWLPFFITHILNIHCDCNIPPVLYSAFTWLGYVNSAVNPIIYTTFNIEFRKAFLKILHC
#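 PathHunter beta-arrestin assay in DiscoveRx D2 cells. Compounds were added with an EC20 of dopamine (50 nM final) for 90 min at 37 deg C. Luminescence was read 1 h after detection reagent, with 57 uM dopamine as the EC100 control.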
# D2 antagonist: antagonizes the human D2 dopamine receptor; actives 2% (n = 340,000); inhibition, % at 10 µM; HEK293 TREx D2 cells, calcium flux, dopamine EC80; in the data active = inhibition above about 30%; inactive = below that, where a call was filed; also: 0% is about no effect
#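 In this primary screen, negative modulation is detected by tracking calcium flux after an EC80 dopamine challenge in inducible HEK293 T-REx D2 cells preexposed to test compound for 180 s.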
# D2 PAM-2: positive allosteric modulators of human D2 dopamine receptor; AID 485347; HEK293 T-REx D2, calcium flux, EC20 dopamine potentiation; potentiation, % at 10 µM; P14416; actives 0.34% (n = 340,000);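 active = potentiation over 3 SD above the plate norm, cut at about 30% in these data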; also: 0% is about no effect
#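 Potentiation of an EC20 dopamine calcium response measured kinetically over 180 s, after a preceding 180 s compound-only read flagging agonists. Cells: inducible Hek293 Trex D2 line, 4000/well, cultured overnight at 30 C before dye loading.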
# D2 ag-1: activates the human D2 dopamine receptor | actives 0.084% (n = 360,000) | DiscoveRx PathHunter D2 beta-arrestin, luminescence, 90 min; 100% = 57 uM dopamine signal | P14416 | activation, % (no concentration beside the values); in the data active = activation above about 40%; inconclusive = between about 15% and that limit
#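 DiscoveRx PathHunter D2 beta-arrestin cells (2,100/well) attached overnight, then compound-stimulated 90 min at 37 C in HBSS/10 mM HEPES/0.1% Tween-20 buffer; beta-galactosidase complementation read by luminescence after 1 h at ambient temperature. Dopamine 57 uM final (EC100) as control.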
# D2 ag-2: D2 dopamine receptor (human) agonism; HEK293 T-REx D2 cells, calcium flux agonist mode; activation, % at 2 µM; actives 0.53% (n = 340,000);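 active = activation over 3 SD above normal in the single-dose calcium agonist read, cut at about 30% in these data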; also: 0% is about no effect
#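 Calcium-flux readout, 1 cycle/sec over 180 s following compound pin transfer, in inducible HEK293 Trex D2 cells (force-coupled); dopamine controls included. Positive calcium responses during this window marked compounds as potential agonists.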
# The depositor's hits bear a star; ? = inconclusive; · = no result shown; ! = a repeat was not active. The list is not random: actives were taken first. Their share in the collection is about 2.4%.
SMILES,D2 PAM-1,D2 antagonist,D2 PAM-2,D2 ag-1,D2 ag-2
O=c1[nH]cnc2nc(-c3ccccc3)c(-c3ccccc3)nc12,-12.1,-10.1,45.3*,-2.4,0.3
Cc1ccc(N2CC(C(=O)Nc3ccc4c(c3)OCO4)CC2=O)cc1 (configuration not stated),3.0,-6.1,-8.5,-3.2,-1.3
COc1ccccc1N1CCN(Cc2ccc(OC)c(OC)c2OC)CC1,-43.7,80.8*,-29.8,1.5,0.6
CCOCCCNC(=O)C(NC(=O)C1CCC(C)CC1)C(C)C (configuration not stated),·,·,-0.2,·,-0.1
COC(=O)c1ccccc1-n1c(CCC(=O)O)ccc1-c1ccc(F)cc1,56.0*,3.4,0.2,8.9,0.3
CCOc1cc(/C=N\NC(=O)OC(C)(C)C)ccc1OC(=O)c1ccco1,-9.1,31.3*,-2.7,-0.8,-2.0
CCN1CCCC(NC(=O)c2cc([N+](=O)[O-])ccc2OC)C1 (configuration not stated),-36.7,38.5*,-13.8,-2.5,-0.1
CC(C)c1ccc(S(=O)(=O)NCc2ccc3c(c2)CCN3C(=O)c2ccccc2)cc1,·,·,-1.1,·,-0.5
COc1cc(-c2cc(C(=O)Nc3ccccc3N3CCOCC3)c3ccccc3n2)cc(OC)c1OC,24.3,-24.2,33.1*,-4.8,-0.4
O=C(CC(c1ccccc1)c1cc(Br)ccc1O)NCC1(c2ccccc2)CCCC1 (configuration not stated),·,·,7.6,·,-0.6
CC1=C(C(N)=O)C(c2cccc(F)c2)n2nc(SCc3ccccc3)nc2N1 (configuration not stated),·,·,2.0,·,-1.3
COc1ccc(C(CNC(=O)C(C)Oc2ccc(Br)cc2)N2CCCC2)cc1 (configuration not stated),-28.3,40.8*,-35.0,-6.6,0.3
COc1ccc(-c2nnc(SCc3ccccn3)n2C)cc1,-4.5,-14.0,0.7,-4.8,-0.6
Cc1cccc(OCC(=O)OCc2cc(=O)n3nc(C4CCCCC4)sc3n2)c1,·,·,-4.4,·,1.4
COCCN1C(=O)/C(=C/c2ccc(N3CCCC3)cc2C)SC1=S,-8.0,-24.3,3.5,0.6,36.9*
O=C1C=C(O)CC(c2ccc(Cl)cc2)C1 (configuration not stated),-21.0,-8.0,3.6,-0.5,1.4
Clc1ccc(N=c2ssnc2Cl)nc1,103.4*,-4.9,-7.6,-1.2,1.0
COc1ccc(CCN(C)C(=O)C2CCN(Cc3ccc(C)cc3)CC2)cc1OC,-21.4,47.1*,-23.5,0.5,-0.1
O=[N+]([O-])c1cc(-c2ccc(/C=N/c3nc4ccccn4c3-c3ccco3)o2)ccc1Cl,70.4*,10.3,4.4,8.5,0.1
O=c1c2ccccc2[nH]c(=S)n1CCCN1CCN(C2CCCCC2)CC1,-30.6,82.3*,-24.5,2.0,-0.4
CSc1ccc(CCNc2ncnc3onc(C)c23)cc1,·,·,-0.3,·,0.2
Cc1cc(C)c[n+](-c2nc3ccccc3nc2C(=C=[N-])C#N)c1,-2.3,34.3*!,-2.1,-2.1,1.1
O=C1C2C3CCC(O3)C2C(=O)N1c1cc(OCC(F)F)cc([N+](=O)[O-])c1 (configuration not stated),-22.8,34.8*,-4.1,-5.1,0.2
O=C(c1ccccc1)N1CCc2cc(CNS(=O)(=O)c3ccccc3Cl)ccc21,·,·,-5.9,·,·
Cc1oc(-c2ccccc2Cl)nc1CS(=O)(=O)CC(=O)NCc1ccc(F)cc1,·,·,-26.3,·,0.1
SMILES,D2 PAM-1,D2 antagonist,D2 PAM-2,D2 ag-1,D2 ag-2
COc1ccc(NC(=O)CC2C(=O)N(c3ccccc3)C(=O)N2CCc2sccc2C)cc1 (configuration not stated),·,·,-12.5,·,-0.2
COC(=O)CC1Oc2ccc(Cl)cc2-n2cc(-c3ccc(C)cc3)nc21 (configuration not stated),·,·,20.0,·,0.2
CC1(C)N=C(SCc2ccc(F)cc2)c2ccccc2N1,·,·,7.6,·,0.5
OC(CCN1CCCCC1)(c1ccccc1)C1CCCCC1 (configuration not stated),-37.7,46.4*,-24.5,-4.3,-1.1
COC(=O)c1c(CSc2cccc(C)c2)noc1C(=O)NCc1ccco1,-23.2,-0.3,-9.6,-0.8,-2.4
Oc1c(Br)cc(Br)cc1-c1nc2ccccc2s1,·,·,5.7,·,-3.4
Cn1nccc1C(=O)N1CCc2ccccc21,-3.6,35.8*,1.3,-4.7,0.4
